From PubChem BioAssay come the findings set out here.

Assay [1] is described as follows: yeast TOR pathway RPL19A-GFP modulators, primary screen, cell-based, S. cerevisiae, multiplex flow cytometry (AID 1862; in the data active = percent of DMSO control GFP below about 86%;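 note: lower values mimic rapamycin by blocking the RPL19A rise seen in DMSO cells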). As to conditions: S. cerevisiae RPL19A-GFP strain, flow cytometry fluorescence, 3 h; at 10 µM; stronger effect = lower value.
Assay [2] is described as follows: modulators of MEP2-GFP levels in yeast, primary screen, S. cerevisiae, multiplex flow cytometry (AID 1867;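 active = GFP response, as percent of the DMSO control, above the screen-wide mean plus 3 SD, about 139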;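 note: median GFP channel fluorescence of barcode-gated MEP2-GFP cells measured by flow cytometry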). As to conditions: S. cerevisiae MEP2-GFP strain, 3 h, at 10 µM, stronger effect = higher value, 100% means same as DMSO wells. In general terms: A flow cytometer gives signals particle by particle.
Assay [3] is described as follows: modulators of CIT2-GFP expression in yeast, primary screen, S. cerevisiae, GFP fusion, multiplex flow cytometry (AID 1870;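 active = percent response above a set limit, the screen-wide mean plus 3 SD, cut at about 130% in these data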;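 note: barcoded CIT2-GFP strain pooled with four other GFP strains with rapamycin as positive control; median GFP fluorescence per well over plate mean of DMSO wells so 100% = DMSO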). The settings on record: 3 h, at 10 µM, stronger effect = higher value.
Assay [4] in a line: modulators of LAP4-GFP expression in yeast, primary screen, S. cerevisiae, multiplex flow cytometry (AID 1873;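 active = GFP signal, as percent of the solvent control, above the screen mean plus 3 SD, about 149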). The settings on record: 3 h, at 10 µM, stronger effect = higher value.
The nature of assay [5]: modulators of AGP1-GFP expression in yeast TOR pathway, primary screen, cell-based, multiplex flow cytometry, S. cerevisiae (AID 1887;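 active = GFP signal above the screen-wide mean plus 3 SD, that is over about 124.5% of the solvent control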;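 note: AGP1-GFP fusion strain of S. cerevisiae within a five-strain barcoded multiplex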). The settings on record: 3 h, at 10 µM, stronger effect = higher value.
Assay [6] can be described thus: inhibitors of CD8+ T cell-vesicle binding, pilot screen, LFA-1/ICAM-1 modulator project, MLPCN validation set, flow cytometry (AID 2523;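 active = response below a set limit, under 55% cells CD8-positive and vesicle-bound, and CD8 cells' 90th-percentile brightness under 279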;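 for vesicle binding response: mean PE anti-B7-1 fluorescence of CD8+ cells relative to row control; 100% = QL9-loaded vesicles with DMSO vehicle in the same plate row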). As to conditions: 2C mouse CD8+ T cells, at 7 µM, stronger effect = lower value; double positive events: measured here: CD8+/vesicle+ event percentage.
The target of assay [7] is Integrin beta-1 (Homo sapiens) + Integrin alpha-4 (Homo sapiens) (UniProt P13612+P05556). As to the kind of experiment: inhibition of HUTS-21 binding to VLA-4, pilot screen, VLA-4 allosteric modulator project, U937 cells, HUTS-21 mAb, flow cytometry, validation set (AID 2674;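 active = inhibition above 50%, about 3 SD of the validation set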;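 note: antibody binding induced by the VLA-4 ligand LDV present at three times its Kd; 0% = LDV ligand with antibody and no compound and 100% = antibody without LDV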). As to conditions: HUTS-21 LIBS mAb binding, at 6.7 µM, stronger effect = higher value, binding induced by LDV ligand.
Chain of Integrin beta-1 (Homo sapiens) + Integrin alpha-4 (Homo sapiens) (P05556 whole entry, looked up): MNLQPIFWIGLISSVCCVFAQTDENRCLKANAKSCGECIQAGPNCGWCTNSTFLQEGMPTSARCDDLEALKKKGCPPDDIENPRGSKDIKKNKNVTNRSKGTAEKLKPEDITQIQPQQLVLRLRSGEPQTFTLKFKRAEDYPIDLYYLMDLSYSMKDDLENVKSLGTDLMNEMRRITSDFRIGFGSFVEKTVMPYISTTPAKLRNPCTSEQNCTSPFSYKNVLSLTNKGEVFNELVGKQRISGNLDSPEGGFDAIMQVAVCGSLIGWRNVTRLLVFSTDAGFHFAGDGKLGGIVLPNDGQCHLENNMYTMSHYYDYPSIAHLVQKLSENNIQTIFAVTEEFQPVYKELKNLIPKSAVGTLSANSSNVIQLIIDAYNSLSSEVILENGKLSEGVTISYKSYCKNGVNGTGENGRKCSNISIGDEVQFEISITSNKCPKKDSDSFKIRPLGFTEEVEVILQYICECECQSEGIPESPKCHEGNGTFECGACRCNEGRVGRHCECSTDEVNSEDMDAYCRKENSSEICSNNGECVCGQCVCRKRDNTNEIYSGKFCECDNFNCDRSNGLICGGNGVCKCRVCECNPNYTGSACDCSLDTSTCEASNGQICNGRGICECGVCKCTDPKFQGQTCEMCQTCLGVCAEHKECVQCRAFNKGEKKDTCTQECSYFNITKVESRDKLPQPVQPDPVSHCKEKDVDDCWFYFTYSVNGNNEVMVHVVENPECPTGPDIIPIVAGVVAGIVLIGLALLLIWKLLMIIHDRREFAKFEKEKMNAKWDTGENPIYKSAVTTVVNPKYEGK
Chain of Integrin beta-1 (Homo sapiens) + Integrin alpha-4 (Homo sapiens) (P13612 whole entry, looked up): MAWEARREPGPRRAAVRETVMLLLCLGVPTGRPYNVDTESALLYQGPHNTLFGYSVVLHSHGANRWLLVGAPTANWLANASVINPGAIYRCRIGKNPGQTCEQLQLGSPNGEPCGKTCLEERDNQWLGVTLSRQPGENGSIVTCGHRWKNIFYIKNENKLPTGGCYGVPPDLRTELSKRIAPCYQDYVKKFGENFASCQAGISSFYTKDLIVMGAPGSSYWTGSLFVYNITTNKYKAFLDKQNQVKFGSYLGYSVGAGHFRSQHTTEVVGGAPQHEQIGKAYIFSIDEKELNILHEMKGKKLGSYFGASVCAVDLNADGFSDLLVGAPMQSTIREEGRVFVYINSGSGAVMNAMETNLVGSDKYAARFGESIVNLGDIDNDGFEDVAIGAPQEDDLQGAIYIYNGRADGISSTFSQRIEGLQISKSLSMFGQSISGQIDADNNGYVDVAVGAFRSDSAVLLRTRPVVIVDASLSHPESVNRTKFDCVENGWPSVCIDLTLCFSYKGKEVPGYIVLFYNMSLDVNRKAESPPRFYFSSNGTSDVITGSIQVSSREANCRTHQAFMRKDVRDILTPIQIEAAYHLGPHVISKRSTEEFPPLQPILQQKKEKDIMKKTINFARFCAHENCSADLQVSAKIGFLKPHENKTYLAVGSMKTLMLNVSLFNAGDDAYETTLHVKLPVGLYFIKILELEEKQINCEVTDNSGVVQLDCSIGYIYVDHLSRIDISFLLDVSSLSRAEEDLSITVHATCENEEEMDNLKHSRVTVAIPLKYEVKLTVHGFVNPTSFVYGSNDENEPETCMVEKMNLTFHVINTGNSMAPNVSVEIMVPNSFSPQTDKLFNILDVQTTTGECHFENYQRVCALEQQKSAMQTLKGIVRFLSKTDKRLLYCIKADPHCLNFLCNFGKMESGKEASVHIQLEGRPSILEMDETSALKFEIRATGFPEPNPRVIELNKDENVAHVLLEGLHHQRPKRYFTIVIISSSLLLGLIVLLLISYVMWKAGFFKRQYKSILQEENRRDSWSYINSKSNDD

The nature of assay [8]: superoxide lowering in aged yeast cells, pilot screen, validation compound set (AID 2706;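 active = superoxide response below 65% of plate, a cut near 3 SD across the whole screen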;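 note: yeast exposed to compound for one week at 30 degrees C before staining; 100% = mean of all compound wells on the same plate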). The settings on record: S. cerevisiae aging, superoxide DHE fluorescence; at 10 µM; stronger effect = lower value.
Assay [9] addresses Beta-adrenergic receptor kinase 1 (Homo sapiens) (UniProt P25098). Description: GRK2 binders displacing RNA aptamer, biochemical, validation, human GRK2, bead flow cytometry (AID 488806;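 active = aptamer binding inhibition above 30%, about 3 SD of noise from non-fluorescent compounds; inactive = inhibition at or below 30%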). As to conditions: bead-bound GRK2, FAM-aptamer displacement, at 10 µM, stronger effect = higher value.
The target of assay [10] is Beta-2 adrenergic receptor (Homo sapiens) (UniProt P07550). Description: beta2AR agonists driving receptor internalization, pilot screen, cell-based, FAP fluorogen, flow cytometry, validation set (AID 504459;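 active = percent response above 42, roughly 3 SD of non-fluorescent test compounds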;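 note: agonist-driven loss of surface beta2AR via internalization measured by FAP dye flow cytometry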). As to conditions: Am2.2-beta2AR cells, FAP surface receptor flow cytometry; at 10 µM; stronger effect = higher value.
Chain of Beta-2 adrenergic receptor (Homo sapiens) (P07550 whole entry, looked up): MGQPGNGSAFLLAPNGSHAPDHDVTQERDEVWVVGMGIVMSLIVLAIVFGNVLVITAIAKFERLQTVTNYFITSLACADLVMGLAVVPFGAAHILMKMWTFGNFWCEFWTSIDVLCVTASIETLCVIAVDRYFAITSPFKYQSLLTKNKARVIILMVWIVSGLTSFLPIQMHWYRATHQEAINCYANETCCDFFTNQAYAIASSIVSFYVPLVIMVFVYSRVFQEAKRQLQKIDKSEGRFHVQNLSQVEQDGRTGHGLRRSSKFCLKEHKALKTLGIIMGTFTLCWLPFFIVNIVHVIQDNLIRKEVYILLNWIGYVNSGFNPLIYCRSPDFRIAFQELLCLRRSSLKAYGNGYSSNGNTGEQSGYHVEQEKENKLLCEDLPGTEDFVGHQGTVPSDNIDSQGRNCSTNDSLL
Assay [11] addresses AP-2 complex subunit beta (Homo sapiens) (UniProt P63010). As to the kind of experiment: inhibitors of arrestin peptide binding to AP2, pilot screen, biochemical, validation set, GST-AP2 beads, flow cytometry (AID 504541;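 active = inhibition above 54%, about 3 SD of non-fluorescent compounds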;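 note: AP2 carries R879A mutation and is captured from E. coli lysate; bead-bound FITC arrestin peptide fluorescence measuring arrestin peptide binding to AP2; 0% = DMSO wells and 100% = excess unlabeled arrestin peptide control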). The settings on record: FITC arrestin peptide, at 10 µM, stronger effect = higher value, AP2 beta2 appendage fragment, R879A mutant.
The nature of assay [12]: yeast V-ATPase proton transport modulators, S. cerevisiae, pHLuorin, HTS validation (AID 504600; in the data active = response above about 15%;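 note: plate controls were DMSO for no effect and reference compound for full effect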). The settings on record: S. cerevisiae pHLuorin cytosolic pH, at 10 µM, stronger effect = higher value.
The test system of assay [13] is anti-desmoglein-3 scFv antibody binding to human DSG3. As to the kind of experiment: inhibitors of anti-DSG3 scFv binding to DSG3, pilot screen, biochemical, validation compound set, bead-based, flow cytometry (AID 588368;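 active = binding below the plate cutoff, the plate median minus 3 SD, with a reading above zero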;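 note: signal is the median channel fluorescence of bead-bound GFP antibody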). The settings on record: Protein G beads, DSG3-Fc, scFv-GFP binding, at 10 µM, stronger effect = lower value.
Assay [14] in a line: inhibitors of fungal efflux pumps CDR1, CDR2, MDR1, pilot screen, validation compound set, multiplex, phenotypic (AID 588506).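 Note: Nile Red retained in cells so higher fluorescence means more efflux inhibition; 0 = negative control wells and 1 = enniatin B 25 µM full block.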 As to conditions: S. cerevisiae pump-expressing triplex, Nile Red efflux flow cytometry; at 10 µM; stronger effect = higher value; the pumps come from Candida albicans.
Assay [15] concerns the target ATP-binding cassette sub-family B member 6 (Homo sapiens) (UniProt Q9NP58). As to the kind of experiment: ABCB6 transporter inhibitors, pilot screen, K562-ABCB6 cells, flow cytometry, validation set (AID 588550;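 active = inhibition above the screen-wide mean plus 3 SD, about 51%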;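 note: 0% = DMSO wells and 100% = benzethonium chloride 70 µM positive control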). As to conditions: K562-ABCB6 porphyrin accumulation, 1 h, at 10 µM, stronger effect = higher value.
The nature of assay [16]: promoters of myeloid differentiation in arrested cells, primary screen, cell-based, GFP/MAC1 double positive, flow cytometry, validation set (AID 588685;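 active = differentiation response of at least 50%, scaled between solvent and reference control, from cells with both markers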;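 note: compound exposure lasts four days before antibody staining and flow analysis; 0% = DMSO wells and 100% = 5 µM fulvestrant positive control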). The settings on record: ER-HoxA9 marrow cells, stronger effect = higher value, normalized: vehicle 0, fulvestrant 100.

Records with an inconclusive call do not appear. The source made the active and inactive calls.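 Rule for the calls, unless noted: active = efflux inhibition above 0.42, the validation set average plus 4 SD; inconclusive = no clear call, values can overlap the other calls; inactive = the rest.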

Chain of Beta-adrenergic receptor kinase 1 (Homo sapiens) (P25098 whole entry, looked up): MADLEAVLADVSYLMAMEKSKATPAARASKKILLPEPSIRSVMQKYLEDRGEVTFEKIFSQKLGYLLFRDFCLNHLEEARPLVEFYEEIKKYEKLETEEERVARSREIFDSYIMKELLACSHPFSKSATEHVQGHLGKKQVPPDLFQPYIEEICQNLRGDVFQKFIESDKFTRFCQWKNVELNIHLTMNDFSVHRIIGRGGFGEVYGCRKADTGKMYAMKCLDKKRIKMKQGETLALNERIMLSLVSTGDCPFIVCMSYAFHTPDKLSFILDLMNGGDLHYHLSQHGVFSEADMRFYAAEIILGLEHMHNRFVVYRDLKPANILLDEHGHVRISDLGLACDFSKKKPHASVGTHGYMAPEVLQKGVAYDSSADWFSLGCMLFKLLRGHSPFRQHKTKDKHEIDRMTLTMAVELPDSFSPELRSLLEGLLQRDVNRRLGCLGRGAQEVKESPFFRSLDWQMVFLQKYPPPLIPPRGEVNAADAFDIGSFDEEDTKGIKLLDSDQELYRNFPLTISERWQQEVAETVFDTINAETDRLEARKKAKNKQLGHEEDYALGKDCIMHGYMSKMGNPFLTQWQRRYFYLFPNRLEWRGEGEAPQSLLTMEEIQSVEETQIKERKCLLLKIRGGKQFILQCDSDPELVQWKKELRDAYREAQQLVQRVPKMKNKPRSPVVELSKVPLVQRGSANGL
Chain of ATP-binding cassette sub-family B member 6 (Homo sapiens) (Q9NP58 whole entry, looked up): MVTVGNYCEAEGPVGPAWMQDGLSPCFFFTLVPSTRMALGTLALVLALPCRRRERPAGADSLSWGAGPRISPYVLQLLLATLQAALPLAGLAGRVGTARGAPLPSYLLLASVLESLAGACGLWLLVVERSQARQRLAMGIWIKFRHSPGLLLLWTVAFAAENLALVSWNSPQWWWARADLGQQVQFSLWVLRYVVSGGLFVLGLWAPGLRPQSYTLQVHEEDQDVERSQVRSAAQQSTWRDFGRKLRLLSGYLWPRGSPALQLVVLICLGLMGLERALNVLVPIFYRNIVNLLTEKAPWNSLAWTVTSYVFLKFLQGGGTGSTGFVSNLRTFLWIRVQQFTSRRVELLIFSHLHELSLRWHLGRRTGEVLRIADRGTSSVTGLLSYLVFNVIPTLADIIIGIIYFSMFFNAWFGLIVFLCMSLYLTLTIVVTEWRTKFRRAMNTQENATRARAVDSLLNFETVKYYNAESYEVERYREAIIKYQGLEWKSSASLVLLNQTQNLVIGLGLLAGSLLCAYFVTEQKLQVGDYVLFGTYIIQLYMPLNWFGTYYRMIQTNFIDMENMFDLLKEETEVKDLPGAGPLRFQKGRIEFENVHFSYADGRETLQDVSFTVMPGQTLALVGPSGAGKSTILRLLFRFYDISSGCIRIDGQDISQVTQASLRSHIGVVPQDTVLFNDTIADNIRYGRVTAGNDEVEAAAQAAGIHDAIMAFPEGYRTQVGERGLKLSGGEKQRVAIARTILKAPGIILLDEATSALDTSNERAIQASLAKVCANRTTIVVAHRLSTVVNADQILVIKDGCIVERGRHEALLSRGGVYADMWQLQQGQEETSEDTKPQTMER
Chain of AP-2 complex subunit beta (Homo sapiens) (P63010 whole entry, looked up, the tested form may be a part, one chain of several): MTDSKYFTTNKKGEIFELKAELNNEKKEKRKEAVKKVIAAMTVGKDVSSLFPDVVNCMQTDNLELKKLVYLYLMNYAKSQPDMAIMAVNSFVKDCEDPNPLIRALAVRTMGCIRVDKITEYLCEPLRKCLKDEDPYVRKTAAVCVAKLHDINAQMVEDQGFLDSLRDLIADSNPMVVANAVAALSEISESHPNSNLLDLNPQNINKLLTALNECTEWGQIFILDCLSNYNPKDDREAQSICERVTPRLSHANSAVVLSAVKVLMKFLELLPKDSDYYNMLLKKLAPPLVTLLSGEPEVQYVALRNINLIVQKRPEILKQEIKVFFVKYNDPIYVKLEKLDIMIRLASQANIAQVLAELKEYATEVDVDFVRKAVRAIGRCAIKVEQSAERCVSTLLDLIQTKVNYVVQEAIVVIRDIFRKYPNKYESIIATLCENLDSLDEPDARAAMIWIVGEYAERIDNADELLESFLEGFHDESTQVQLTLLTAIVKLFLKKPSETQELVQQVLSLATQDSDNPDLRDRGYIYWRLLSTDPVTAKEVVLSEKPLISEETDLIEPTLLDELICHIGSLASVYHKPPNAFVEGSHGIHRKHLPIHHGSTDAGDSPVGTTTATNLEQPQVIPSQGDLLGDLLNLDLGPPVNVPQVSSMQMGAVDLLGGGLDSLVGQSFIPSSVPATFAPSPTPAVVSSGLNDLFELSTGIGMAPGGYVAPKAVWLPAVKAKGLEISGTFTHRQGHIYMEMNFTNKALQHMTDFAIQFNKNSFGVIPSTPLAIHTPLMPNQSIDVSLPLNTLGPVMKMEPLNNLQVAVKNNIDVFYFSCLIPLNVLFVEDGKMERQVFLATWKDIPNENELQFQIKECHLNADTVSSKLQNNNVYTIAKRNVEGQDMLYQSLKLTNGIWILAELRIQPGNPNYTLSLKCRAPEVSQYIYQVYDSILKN

On to `CCN(CC)CCCNC(=O)C1c2ccccc2Oc2ccccc21`, for which the percent of DMSO control GFP in assay [1] was 100% (inactive). Besides, the GFP response vs DMSO in [2] was 95.1% (inactive); in assay [4], 89.4% (inactive). The percent response of DMSO control in assay [3] was 95.4% (inactive). For the same compound, in assay [5], the GFP response, % of DMSO is 97.2% (inactive). In addition, the double positive events in assay [6] was 64.1%. The vesicle binding response in assay [6] was 1360% (inactive). For the same compound, the inhibition (in general, the change of the read-out against control, counted positive when it falls) is 13% (inactive) in assay [7], 17% (inactive) in [11] and -2% (inactive) in assay [15]. The superoxide response (% of plate) in assay [8] is 101% (inactive). Also, the aptamer binding inhibition in assay [9] was 2% (inactive). The figures for the response in assay [10] and in [12] were 2.25% (inactive) and -0.98% (inactive), respectively. Further, in [13], the binding (% of control) was 101% (inactive). Moreover, the efflux inhibition (fraction of control) in assay [14] is 0.49 (active). Also, the differentiation response in assay [16] is 26.6% (inactive).

For the compound `COc1cccc(C2CC(=O)C3=C(C2)Nc2ccccc2N(C(=O)CCC(=O)O)C3c2ccc(F)cc2)c1` (stereo not given), the percent of DMSO control GFP in assay [1] is 95% (inactive). The GFP response vs DMSO is 149% (active) in [2] and 89.1% (inactive) in [4]. For the same compound, in assay [3], the percent response of DMSO control is 102% (inactive). For the same compound, in assay [5], the GFP response, % of DMSO is 93.8% (inactive). In assay [6], this compound returned a double positive events of 64%. The vesicle binding response in [6] was 213% (inactive). Also, the inhibition is 11.3% (inactive) in assay [7], 30.9% (inactive) in assay [11] and 4% (inactive) in assay [15]. Besides, in assay [8], the superoxide response (% of plate) is 98% (inactive). In addition, the aptamer binding inhibition in assay [9] was 4% (inactive). Further, the response is -3.62% (inactive) in assay [10] and -2.19% (inactive) in [12]. Moreover, in assay [13], the binding (% of control) is 102% (inactive). For the same compound, the efflux inhibition (fraction of control) in assay [14] was -0.13 (inactive). Moreover, the differentiation response in [16] was -1.64% (inactive).

As for `Cc1cccc(Nc2ccccc2C(=O)O)c1C`, the percent of DMSO control GFP in assay [1] was 99.5% (inactive). The GFP response vs DMSO in assay [2] is 102% (inactive); in assay [4] it was 114% (inactive). In assay [3], the percent response of DMSO control is 86.7% (inactive). Besides, in assay [5], the GFP response, % of DMSO is 102% (inactive). Moreover, the double positive events in assay [6] was determined as 65.8%. Further, the vesicle binding response in assay [6] is 236% (inactive). In addition, the inhibition is 4.84% (inactive) in assay [7], -8.96% (inactive) in assay [11] and 5% (inactive) in [15]. In addition, the superoxide response (% of plate) in assay [8] is 87.1% (inactive). The aptamer binding inhibition in assay [9] was -1% (inactive). The response in assay [10] was -5.24% (inactive); in assay [12], -29.3% (inactive). In addition, the binding (% of control) in assay [13] was 101% (inactive). Further, the efflux inhibition (fraction of control) in [14] was 0.08 (inactive). In [16], the differentiation response was -12.9% (inactive).

Take `C[N+](C)(C)CCCC(=O)c1ccc2c(c1)OCO2`: the percent of DMSO control GFP in assay [1] is 94.4% (inactive). Moreover, the GFP response vs DMSO is 111% (inactive) in assay [2] and 107% (inactive) in [4]. Moreover, the percent response of DMSO control in assay [3] is 96.7% (inactive). Further, the GFP response, % of DMSO in assay [5] is 97.7% (inactive). Besides, the double positive events in [6] came to 59.8%. For the same compound, the vesicle binding response in assay [6] is 135% (inactive). Further, the inhibition in [7] was -22.3% (inactive); in [11] it was -2.19% (inactive); in assay [15], 8% (inactive). In assay [8], the superoxide response (% of plate) is 104% (inactive). For the same compound, the aptamer binding inhibition in assay [9] was 0% (inactive). The response is -0.41% (inactive) in [10] and 0.48% (inactive) in assay [12]. Moreover, in assay [13], the binding (% of control) was 101% (inactive). Further, the efflux inhibition (fraction of control) in assay [14] was -0.03 (inactive). Besides, in assay [16], the differentiation response was -12% (inactive).

For the compound `CN(C(=O)C(Cl)Cl)c1ccc(OC(=O)c2ccco2)cc1`, the percent of DMSO control GFP in assay [1] is 99% (inactive). For the same compound, the GFP response vs DMSO in assay [2] was 105% (inactive); in [4], 98% (inactive). For the same compound, in assay [3], the percent response of DMSO control was 97.8% (inactive). In addition, the GFP response, % of DMSO in [5] was 96.8% (inactive). This compound registered a double positive events in assay [6] of 59.3%. For the same compound, the vesicle binding response in assay [6] is 90.2% (inactive). The inhibition in assay [7] is -1.49% (inactive); in assay [11], 15.3% (inactive); in [15] it was 7% (inactive). Besides, the superoxide response (% of plate) in assay [8] was 94% (inactive). For the same compound, in assay [9], the aptamer binding inhibition is 4% (inactive). For the same compound, the results for the response in assay [10] and in assay [12] were 5.41% (inactive) and -0.32% (inactive), respectively. The binding (% of control) in assay [13] was 99% (inactive). The efflux inhibition (fraction of control) in assay [14] is -0.04 (inactive). Moreover, the differentiation response in assay [16] is -3.67% (inactive).
